Results: PubChem BioAssay AID1159580 (chemical genetic matrix, 2015)
Values joined by “and” are separate entries in the source; they are usually repeats but may differ in a detail not shown here. Equal values may be shown once. Hit rate of the full screen: of about 5,500 compounds, about 2,000 (36%) were called active. Another 18% or so got no clear call; they are omitted. Cut-off read from the data, not from the text of the source: active = normalized growth mostly below about 0.91 (no sharp cut-off); inconclusive = no clear call, values can overlap the other calls; inactive = mostly above about 0.92. The list shows a part of the results.

Test: chemical genetic growth profiling, strain panel (AID 1159580);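 note: tested at 20 µM; growth read once vehicle control cultures reached saturation at 30 °C; 1 = growth at the plate median or of vehicle wells; lower values mean less growth of the strain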
Conditions: S. cerevisiae deletion strains, growth OD

Measured: normalized growth

CC1CCc2cc(F)cc3c(=O)c(C(=O)O)cn1c23 (configuration not stated)
inactive: locus YAL013W, strain DEP1, active compounds read low 0.985 | locus YAL021C, strain ccr4, active compounds read low 0.967 | locus YAL026C, strain drs2, active compounds read low 0.981 | locus YAL030W, strain snc1, active compounds read low 0.989 | locus YBL061C, strain skt5, active compounds read low 0.985 | locus YBR009C, strain hhf1, active compounds read low 0.987 | locus YBR021W, strain FUR4, active compounds read low 0.943 | locus YBR023C, strain chs3, active compounds read low 0.975 | locus YBR171W, strain sec66, active compounds read low 0.979 | locus YBR229C, strain ROT2, active compounds read low 0.98 | locus YBR231C, strain swc5, active compounds read low 0.997 | locus YBR279W, strain paf1, active compounds read low 0.985 | locus YCL011C, strain gbp2, active compounds read low 0.988 | locus YCL016C, strain dcc1, active compounds read low 0.977 | locus YCL029C, strain bik1, active compounds read low 0.925 | locus YCL061C, strain MRC1, active compounds read low 0.989 | locus YCL069W, strain vba3, active compounds read low 0.992 | locus YCR088W, strain abp1, active compounds read low 0.999 | locus YDL005C, strain med2, active compounds read low 0.995 | locus YDL035C, strain GPR1, active compounds read low 1 | locus YDL040C, strain nat1, active compounds read low 0.999 | locus YDL074C, strain BRE1, active compounds read low 0.972 | locus YDL101C, strain DUN1, active compounds read low 0.974 | locus YDL134C, strain PPH21, active compounds read low 0.975 | locus YDL185W, strain tfp1, active compounds read low 0.981 | locus YDL192W, strain arf1, active compounds read low 0.967 | locus YDR001C, strain nth1, active compounds read low 0.992 | locus YDR069C, strain doa4, active compounds read low 1 | locus YDR101C, strain arx1, active compounds read low 0.962 | locus YDR137W, strain rgp1, active compounds read low 0.942 | locus YDR150W, strain NUM1, active compounds read low 0.981 | locus YDR159W, strain sac3, active compounds read low 1.01 | locus YDR162C, strain NBP2, active compounds read low 0.991 | locus YDR195W, strain ref2 0.99 | locus YDR297W, strain sur2, active compounds read low 0.997 | locus YDR318W, strain mcm21, active compounds read low 0.97 | locus YDR334W, strain swr1, active compounds read low 0.986 | locus YDR335W, strain msn5, active compounds read low 0.991 | locus YDR388W, active compounds read low 0.952 | locus YDR392W, strain spt3, active compounds read low 0.941 | locus YDR502C, strain sam2, active compounds read low 0.984 | locus YEL003W, strain gim4, active compounds read low 1 | locus YEL037C, strain rad23, active compounds read low 0.993 | locus YEL061C, strain CIN8 (second series), active compounds read low 0.993 | locus YEL061C, strain CIN8, active compounds read low 0.985 | locus YER015W, strain faa2, active compounds read low 0.982 | locus YER016W, strain bim1, active compounds read low 1 | locus YER110C, active compounds read low 0.976 | locus YER111C, strain swi4, active compounds read low 0.984 | locus YER155C, strain BEM2 (second series), active compounds read low 0.994 | locus YER155C, strain BEM2, active compounds read low 0.975 | locus YER167W, strain BCK2, active compounds read low 0.988 | locus YFR010W, strain ubp6, active compounds read low 0.984 | locus YGL078C, strain dbp3, active compounds read low 0.969 | locus YGL086W, strain mad1, active compounds read low 0.987 | locus YGL167C, strain pmr1, active compounds read low 0.993 | locus YGL173C, strain kem1, active compounds read low 0.991 | locus YGL227W, strain vid30, active compounds read low 0.985 | locus YGL240W, strain doc1, active compounds read low 0.991 | locus YGL248W, strain PDE1, active compounds read low 0.984 | locus YGL253W, strain hxk2, active compounds read low 0.995 | locus YGR078C, strain PAC10, active compounds read low 0.974 | locus YGR135W, strain pre9, active compounds read low 0.974 | locus YGR229C, strain SMI1, active compounds read low 1.01 | locus YGR252W, strain gcn5, active compounds read low 1.04 | locus YHR013C, strain ard1, active compounds read low 0.965 | locus YHR027C, strain rpn1, active compounds read low 0.985 | locus YHR030C, strain SLT2, active compounds read low 0.982 and 0.978 | locus YHR079C, strain IRE1 (second series), active compounds read low 0.955 | locus YHR079C, strain IRE1, active compounds read low 0.988 | locus YHR094C, strain hxt1, active compounds read low 0.983 | locus YHR129C, strain ARP1, active compounds read low 0.977 | locus YHR142W, strain chs7, active compounds read low 0.981 | locus YHR200W, strain rpn10, active compounds read low 0.969 | locus YIL066C, strain RNR3, active compounds read low 0.974 | locus YIL073C, strain SPO22, active compounds read low 0.991 | locus YIL125W, strain kgd1, active compounds read low 0.985 | locus YIR030C, strain dcg1, active compounds read low 0.972 | locus YJL092W, strain hpr5, active compounds read low 0.988 | locus YJL095W, strain BCK1 (second series), active compounds read low 0.989 | locus YJL095W, strain BCK1, active compounds read low 0.948 and 0.982 | locus YJL115W, strain asf1, active compounds read low 0.983 | locus YJL129C, strain trk1, active compounds read low 1 | locus YJL134W, strain LCB3, active compounds read low 0.984 | locus YJL154C, strain vps35, active compounds read low 0.991 | locus YJL164C, strain tpk1, active compounds read low 0.988 | locus YJL166W, strain qcr8, active compounds read low 0.981 | locus YJL168C, strain set2, active compounds read low 0.967 | locus YJL187C, strain SWE1 (second series), active compounds read low 0.954 | locus YJL187C, strain SWE1, active compounds read low 0.989 | locus YJR043C, strain POL32, active compounds read low 0.979 | locus YJR066W, strain TOR1, active compounds read low 0.897
